# Screening data (PubChem)
# Mot1-301 SUMO: SUMOylation pathway inhibition by Mot1-301 growth rescue; AID 2716; growth rescue, % at 18.8 µM; 1% of 320,000 active; S. cerevisiae Mot1-301 growth rescue, ATP luminescence, 38.5C; percent above DMSO median, 100 means doubled;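 active = every valid replicate shows activation above 250% relative to neutral control wells; inactive = the rest, any valid replicate at or below 250%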;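 also: OY570 slx delta 5 strain wells were the positive control but not used for scaling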
# NALP1 inh: blocks the NALP1 inflammasome reconstituted in yeast; inhibition, % at 10 µM; S. cerevisiae NALP1/ASC/caspase-1 growth, X-gal OD620, 72 h; 0.61% of 280,000 active; AID 2071; in the data active = inhibition mostly above about 24%, no sharp cut-off; inactive = mostly below about 32%
# NLRP3 yeast inh: blocks the NALP3 inflammasome reconstituted in yeast. Yeast reconstituted NLRP3/ASC/caspase-1, beta-gal luminescence, 24 h. inhibition, % at 10 µM. 0.39% of 330,000 active;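 active = inhibition of 50% or more; inactive = inhibition below 50%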;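 also: plate controls were induced DMSO wells for no effect and uninduced yeast grown without galactose for full effect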
# CHT inh: human CHT choline transport inhibition | Q9GZV3 | AID 488975 | CHT-expressing cells, membrane potential dye, choline response; stronger effect = lower value | 0.86% of 310,000 active | B-score at 10 µM;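 active = B-score over 3 SD under the library average, and starting fluorescence ratio not unusually high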;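 also: choline stimulus applied at its EC90 after an EC20 pre-addition; B-score computed on integrated fluorescence ratio after choline addition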
# Target sequence (Q9GZV3 whole entry, looked up): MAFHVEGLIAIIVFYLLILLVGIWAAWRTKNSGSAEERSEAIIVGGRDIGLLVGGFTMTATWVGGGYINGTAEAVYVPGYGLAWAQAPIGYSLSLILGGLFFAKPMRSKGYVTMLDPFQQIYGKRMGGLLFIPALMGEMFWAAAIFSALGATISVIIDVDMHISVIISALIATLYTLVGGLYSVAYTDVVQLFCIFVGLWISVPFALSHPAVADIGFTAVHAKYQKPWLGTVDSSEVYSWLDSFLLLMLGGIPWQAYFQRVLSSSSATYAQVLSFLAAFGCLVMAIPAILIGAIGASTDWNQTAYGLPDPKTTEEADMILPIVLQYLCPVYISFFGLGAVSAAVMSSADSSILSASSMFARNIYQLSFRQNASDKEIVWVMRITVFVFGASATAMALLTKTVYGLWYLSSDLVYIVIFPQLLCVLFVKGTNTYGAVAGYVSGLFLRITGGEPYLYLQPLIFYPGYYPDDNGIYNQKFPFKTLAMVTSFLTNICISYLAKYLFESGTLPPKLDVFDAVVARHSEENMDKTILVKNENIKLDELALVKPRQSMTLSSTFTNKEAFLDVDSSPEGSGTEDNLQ
# Bfl-1 A1 inh: inhibitors of the anti-apoptotic protein A1, read as caspase activation. MEF A1-2A-BIM cells, Caspase-Glo 3/7 luminescence, 3 h; percent of clofoctol response, vehicle zero. caspase activation, % (no concentration beside the values). AID 2462. 0.066% of 330,000 active;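 active = over half of replicate activation scores above 10%, or exactly half above 10 with the replicate mean above 10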
# CHT allo act: allosteric activators of human choline transporter CHT; Q9GZV3; CHT-expressing cells, membrane potential dye, choline EC20; stronger effect = higher value; LV-AA mutant CHT in HEK293 cells; B-score at 10 µM; 0.49% of 310,000 active;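 active = initial fluorescence not abnormally high and integrated response B-score, plate-corrected, over 3 SD above library mean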
# NALP3 yeast conf: NALP3 inhibition confirmation in yeast; yeast expressing human NALP3, luminescence; shares compounds with NLRP3 yeast inh; AID 435006; 81% of 1,300 active; inhibition, % at 10 µM; in the data active = inhibition above about 48%
# Casp1 ASC ctr: active in yeast caspase-1-ASC counter-screen for NALP3 inhibitors | shares compounds with NLRP3 yeast inh | yeast expressing Caspase-1-ASC, luminescence counter screen | 66% of 1,000 active | inhibition, % at 10 µM | AID 488784
# NALP3 retest: confirmation retest of NALP3 inhibitors in yeast | shares compounds with NLRP3 yeast inh | yeast expressing human NALP3, luminescence read-out | inhibition, % at 10 µM | 53% of 1,000 active | AID 488794
# An asterisk follows results filed as active; i = inactive; . = not tested or not shown. In the library only some 3% were active in any assay of this set; here they are far more common. Rule as the data show it, unless noted: active = inhibition above about 50%; inactive = the rest.
SMILES,Mot1-301 SUMO,NALP1 inh,NLRP3 yeast inh,CHT inh,Bfl-1 A1 inh,CHT allo act,NALP3 yeast conf,Casp1 ASC ctr,NALP3 retest
O=C(N/N=C/C(Cl)=C\c1ccccc1)c1ccco1,25,4,59*,i,-5,i,61*,74*,56*
Cc1ccc(C)c(-n2nnnc2Sc2nnnn2-c2ccccc2)c1,47,.,58*,i,2,i,74*,73*,62*
CCc1sc(C(=O)N2CCc3ccccc32)cc1C,-4,-4,51*,i,-7,i,34,.,.
Cc1ccc2c(c1)c1c3n2CCN=C3CCC1,-10,14,3,i,1,i,.,.,.
COc1ccc(CCN=C(N)C(C)c2ccccc2)cc1OC (configuration not stated),-5,.,4,i,0,i,.,.,.
Cc1ccc(S(=O)(=O)CC(=O)Nc2nc(C(C)(C)C)cs2)cc1,-27,4,51*,i,0,i,73*,61*,49
Cc1ccc(-c2nc(S(=O)(=O)c3ccc(C)cc3)c(N(C)C)o2)cc1,-16,5,71*,i,0,i,66*,82*,62*
O=C(Nc1ccc(Nc2ccccc2)cc1)c1ccc(F)cc1,150,3,62*,i,-3,i,78*,59*,53*
COc1ccc(-c2cn3c4c(sc3n2)CCCC4)cc1,6,0,52*,i,-3,i,61*,49,45
O=C(Nc1nnc(CCc2ccccc2)s1)c1ccccc1,1,20,51*,i,-5,i,70*,25,42
CCCCN(C(=O)CSCC(=O)Nc1ccc(C)cc1)c1c(N)n(CCCC)c(=O)[nH]c1=O,-5,.,9,i,1,i,.,.,.
Cc1cccc(NC(=O)c2cc3ccccc3o2)c1,115,10,54*,i,-7,i,72*,59*,52*
Cc1ccccc1OCC(=O)Nc1nnc(-c2ccco2)s1,-12,21,15,i,1,i,.,.,.
O=C(NNC(=O)c1ccccc1F)c1ccc(-c2ccc(Cl)cc2)o1,-8,.,54*,i,0,i,59*,8,49
COc1ccc2nc(C)cc(N3CCN(S(=O)(=O)c4ccccc4F)CC3)c2c1,9,.,25,.,-1,.,.,.,.
Cc1[nH]c2ccccc2c1C(=O)/C=C\c1ccccc1Cl,-4,.,53*,i,0,i,-20,.,.
COC(=O)c1ccc(CC(=O)c2ccc(O)cc2O)o1,103,-4,12,i,-2,i,.,.,.
